Assay [1] in a line: qHTS of pediatric cancer cell lines to identify multiple opportunities for drug repurposing: Primary screen for BT-37 cells (AID 1347094). Note: potency is the fitted concentration of half-maximal effect. To be noted: BT-37 viability, CellTiter-Glo luminescence, 48 h; series mostly up to 57.3 µM. In short, it runs like this:
(§1)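 Readout: CellTiter-Glo luminescence, 48 h treatment. Controls DMSO (neutral) and bortezomib 2.3 µM final (positive). Potency and efficacy taken from primary-screen concentration-response curves.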

Assay [2] in a line: qHTS of pediatric cancer cell lines to identify multiple opportunities for drug repurposing: Primary screen for NB-EBc1 cells (AID 1347095). Note: potency is the fitted concentration of half-maximal effect. Particulars: NB-EBc1 neuroblastoma viability, CellTiter-Glo luminescence, 48 h; series mostly up to 46 µM. The method, boiled down: as §1
(In general: In qHTS, concentration-response curves come from the screen itself.)

Assay [3] can be described thus: qHTS of pediatric cancer cell lines to identify multiple opportunities for drug repurposing: Primary screen for U-2 OS cells (AID 1347096). Note: nearly all actives have a fitted effect of over 50% in size. Note: potency is the fitted concentration of half-maximal effect. To be noted: U-2 OS viability, CellTiter-Glo luminescence, 48 h; series mostly up to 46 µM. The method, boiled down: (§2)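 Cells (500-1,000/well) rested 5 h, then received compounds for 48 h; metabolically active cells were measured by CellTiter-Glo luminescence. Final concentrations spanned up to 46 µM (MIPE, 11-point) or 0.59 nM-46 µM (NPC, 8-point) in primary screens, 11-point in follow-ups.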

The nature of assay [4]: qHTS of pediatric cancer cell lines to identify multiple opportunities for drug repurposing: Primary screen for Saos-2 cells (AID 1347097). Note: nearly all actives have a fitted effect of over 40% in size. Note: potency is the fitted concentration of half-maximal effect. Particulars: Saos-2 viability, CellTiter-Glo ATP luminescence, 48 h; series mostly up to 46 µM. In short, it runs like this: as §1
A short description of assay [5]: qHTS of pediatric cancer cell lines to identify multiple opportunities for drug repurposing: Primary screen for NB1643 cells (AID 1347099). Note: nearly all actives have a fitted effect of over 50% in size. Note: potency is the fitted concentration of half-maximal effect. To be noted: NB1643 neuroblastoma viability, CellTiter-Glo luminescence, 48 h; series mostly up to 46 µM. The method, boiled down: as §1
The nature of assay [6]: qHTS of pediatric cancer cell lines to identify multiple opportunities for drug repurposing: Primary screen for LAN-5 cells (AID 1347100). Note: potency is the fitted concentration of half-maximal effect. Particulars: LAN-5 neuroblastoma viability, CellTiter-Glo luminescence, 48 h; series mostly up to 46 µM. In short, it runs like this:
as §2

The nature of assay [7]: qHTS of pediatric cancer cell lines to identify multiple opportunities for drug repurposing: Primary screen for BT-12 cells (AID 1347101). Note: nearly all actives have a fitted effect of over 25% in size. Note: potency is the fitted concentration of half-maximal effect. Particulars: BT-12 viability, CellTiter-Glo luminescence, 48 h; series mostly up to 57.3 µM. The method, boiled down:
as §2

Assay [8] is described as follows: qHTS of pediatric cancer cell lines to identify multiple opportunities for drug repurposing: Primary screen for RD cells (AID 1347104). Note: nearly all actives have a fitted effect of over 55% in size. Note: potency is the fitted concentration of half-maximal effect. To be noted: RD rhabdomyosarcoma viability, CellTiter-Glo luminescence, 48 h; series mostly up to 46 µM. The method, boiled down:
as §1

The nature of assay [9]: qHTS of pediatric cancer cell lines to identify multiple opportunities for drug repurposing: Primary screen for MG 63 (6-TG R) cells (AID 1347105). Note: nearly all actives have a fitted effect of over 50% in size. Note: potency is the fitted concentration of half-maximal effect. Particulars: MG 63 (6-TG R) viability, CellTiter-Glo, 48 h; series mostly up to 46 µM. The method, boiled down: as §1
Assay [10] is described as follows: qHTS of pediatric cancer cell lines to identify multiple opportunities for drug repurposing: Primary screen for control Hh wild type fibroblast cells (AID 1347106). Note: nearly all actives have a fitted effect of over 55% in size. Note: potency is the fitted concentration of half-maximal effect. To be noted: Hh wild-type fibroblast viability, CellTiter-Glo luminescence, 48 h; series mostly up to 46 µM. In short, it runs like this: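 Cells (500-1,000/well) in growth media were settled 5 h at 37 degrees C, then given compounds for 48 h. Viability was read as CellTiter-Glo luminescence. Primary runs used MIPE at 11 points (0.78 nM-46 µM) and NPC at 8 points (0.59 nM-46 µM); follow-ups used 11 points.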

The nature of assay [11]: qHTS of pediatric cancer cell lines to identify multiple opportunities for drug repurposing: Confirmatory screen for NB1643 cells (AID 1347109). Note: nearly all actives have a fitted effect of over 45% in size. Note: potency is the fitted concentration of half-maximal effect. To be noted: NB1643 neuroblastoma cell viability; series mostly up to 45.9 µM. The method, boiled down: as §2
Assay [12] in a line: qHTS of pediatric cancer cell lines to identify multiple opportunities for drug repurposing: Confirmatory screen for A673 cells (AID 1347110).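 Note: potency is the fitted concentration of half-maximal effect; cells exposed to compound for 48 h before the viability read; nearly all actives have a fitted effect of over 65% in size.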 Particulars: A673 Ewing sarcoma cell viability; series mostly up to 45.9 µM. The method, boiled down:
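Cells plated at 500-1,000/well were treated five hours later with multi-point dilutions up to 46 µM final. After two days, CellTiter-Glo was added and luminescence read.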

Assay [13] can be described thus: qHTS of pediatric cancer cell lines to identify multiple opportunities for drug repurposing: Confirmatory screen for SK-N-MC cells (AID 1347111).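 Note: cells exposed to compound for 48 h before the readout; nearly all actives have a fitted effect of over 70% in size.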 To be noted: SK-N-MC cell viability; series mostly up to 45.9 µM. The method, boiled down:
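Seed 500-1,000 cells/well; rest 5 h at 37 degrees C. Pin-transfer compounds, 11-point titration. Incubate 48 h. Add CellTiter-Glo, 15 min RT, read luminescence.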

The nature of assay [14]: qHTS of pediatric cancer cell lines to identify multiple opportunities for drug repurposing: Confirmatory screen for BT-12 cells (AID 1347112). Note: nearly all actives have a fitted effect of over 55% in size. Note: potency is the fitted concentration of half-maximal effect. Particulars: BT-12 rhabdoid tumor cells, viability; series mostly up to 45.9 µM. The method, boiled down:
as §2

Assay [15] in a line: qHTS of pediatric cancer cell lines to identify multiple opportunities for drug repurposing: Confirmatory screen for LAN-5 cells (AID 1347113). Note: nearly all actives have a fitted effect of over 65% in size. Note: potency is the fitted concentration of half-maximal effect. Particulars: LAN-5 neuroblastoma cell viability; series mostly up to 45.9 µM. In short, it runs like this:
as §2

Assay [16] can be described thus: qHTS of pediatric cancer cell lines to identify multiple opportunities for drug repurposing: Primary screen for SK-N-SH cells (AID 1347098). Note: nearly all actives have a fitted effect of over 65% in size. Note: potency is the fitted concentration of half-maximal effect. Particulars: SK-N-SH viability, CellTiter-Glo luminescence, 48 h; series mostly up to 57 µM. In short, it runs like this:
as §2

Assay [17] is described as follows: qHTS of pediatric cancer cell lines to identify multiple opportunities for drug repurposing: Primary screen for Rh18 cells (AID 1347102). Note: nearly all actives have a fitted effect of over 65% in size. Note: potency is the fitted concentration of half-maximal effect. To be noted: Rh18 rhabdomyosarcoma viability, CellTiter-Glo luminescence, 48 h; series mostly up to 46 µM. In short, it runs like this: as §2
Assay [18] in a line: qHTS of pediatric cancer cell lines to identify multiple opportunities for drug repurposing: Primary screen for OHS-50 cells (AID 1347103). Note: nearly all actives have a fitted effect of over 40% in size. Note: potency is the fitted concentration of half-maximal effect. To be noted: OHS-50 osteosarcoma viability, CellTiter-Glo luminescence, 48 h; series mostly up to 57.3 µM. In short, it runs like this: as §2
Assay [19] in a line: qHTS of pediatric cancer cell lines to identify multiple opportunities for drug repurposing: Primary screen for Rh30 cells (AID 1347107). Note: nearly all actives have a fitted effect of over 75% in size. Note: potency is the fitted concentration of half-maximal effect. To be noted: Rh30 rhabdomyosarcoma viability, CellTiter-Glo luminescence, 48 h; series mostly up to 46 µM. In short, it runs like this: as §2
Assay [20] in a line: qHTS of pediatric cancer cell lines to identify multiple opportunities for drug repurposing: Primary screen for Rh41 cells (AID 1347108). Note: nearly all actives have a fitted effect of over 70% in size. Note: potency is the fitted concentration of half-maximal effect. To be noted: Rh41 rhabdomyosarcoma viability, CellTiter-Glo luminescence, 48 h; series mostly up to 46 µM. The method, boiled down:
as §1

In PubChem BioAssay (NCATS) one finds Potency data, which are given here for 7 molecules.

Records with an inconclusive call do not appear. Active and inactive are the calls of the source. Calls come from the whole dose curve; as a rule, active = well fitted curve in the direction sought with a large enough effect; inconclusive = small, poorly fitted or top-dose-only effect, or another doubt; inactive = no such curve, though single readings can be large; an effect the other way counts as inactive or inconclusive.

Consider `CC(=NNC(=S)N1CCC1)c1ccccn1`, for which the Potency in assay [1] was 5.4 nM (active); in [2] it was 16.6 nM (active); in assay [5], 1 nM (active); in [6], 935 nM (active); in assay [7], 1.4 nM (active); in [8], 3 nM (active). Moreover, the figures for the Potency in assay [9], in [10] and in [12] were 23.5 nM (active), 166 nM (active) and 23300 nM (active), respectively. In addition, the Potency entry in [3], in assay [4], in assay [11], in [13], in assay [14] and in assay [15] was “inactive” each time.
As to `O=C1c2ccccc2-[n+]2ccc3c([nH]c4ccccc43)c21`, the Potency is 2430 nM (active) in assay [1]; 833 nM (active) in assay [2]; 9350 nM (active) in assay [3]; 2350 nM (active) in assay [4]; 1520 nM (active) in assay [16]; 1660 nM (active) in assay [6]. In addition, the Potency in assay [7] was 6850 nM (active); in [17], 2350 nM (active); in assay [18], 2170 nM (active); in [8], 1870 nM (active); in assay [9], 2960 nM (active); in [10] it was 9350 nM (active). Moreover, the Potency is 4180 nM (active) in [19]; 2960 nM (active) in [20]; 2080 nM (active) in assay [11]; 2930 nM (active) in assay [12]; 2930 nM (active) in assay [14]; 827 nM (active) in [15].
In the case of `CCCNC(=O)NS(=O)(=O)c1ccc(Cl)cc1`, the Potency result in [1], in assay [2], in [3], in [4], in assay [16] and in assay [5] was “inactive” throughout. In addition, the Potency result in assay [7], in assay [17], in assay [18], in [8], in assay [9] and in assay [10] was “inactive” throughout. Further, the Potency entry in assay [19] and in assay [20] was “inactive” in each case.
Turning to `COc1ccc2cccc(CCNC(C)=O)c2c1`, the Potency entry in assay [1], in [2], in assay [3], in assay [4], in assay [16] and in [6] was “inactive” each time. The Potency entry in assay [7], in assay [17], in assay [18], in assay [8], in assay [9] and in assay [10] was “inactive” throughout. Also, the Potency entry in assay [19] and in assay [20] was “inactive” in each case.
With `NCCS`, the Potency entry in assay [1], in [2], in assay [3], in assay [4], in assay [16] and in [7] was “inactive” throughout. Also, the Potency result in assay [17], in assay [18], in assay [8], in assay [9], in assay [10] and in assay [19] was “inactive” throughout. Further, in [20], the Potency result is “inactive”.
Turning to `NC(=O)NN=Cc1ccc([N+](=O)[O-])o1`, the Potency entry in assay [1], in assay [2], in assay [3], in assay [4], in assay [16] and in assay [17] was “inactive” each time. Moreover, the Potency result in assay [18], in assay [8], in assay [9], in [10], in assay [19] and in assay [20] was “inactive” in each case.
`CCC(CC)[C@H](NC(C)=O)[C@@H]1[C@H](O)[C@@H](C(=O)O)C[C@@H]1N=C(N)N`: the Potency result in assay [1], in [2], in assay [3], in assay [4], in assay [16] and in assay [6] was “inactive” throughout. Moreover, the Potency entry in assay [7], in [17], in [18], in assay [8], in assay [9] and in [10] was “inactive” each time. The Potency result in assay [19] and in assay [20] was “inactive” each time.
